Results filed as inconclusive are left out. Active and inactive are the calls of the source. Unless noted, calls follow the shape of the dose curve; as a rule, active = well fitted cell-killing curve with a large enough effect; inconclusive = small, poorly fitted or top-dose-only effect; inactive = flat fitted curve, though single readings scatter.
What was measured:
[1] = Cell Viability - LYMP2-002 (AID 977);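 also: series mostly up to about 92 µM; plate controls were DMSO only for no effect and 92 µM tetraoctylammonium bromide for full effect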
Outline: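 Luminescent ATP readout (CellTiter-Glo, 30 min room temperature) after 24 h compound exposure at 37 C of a human lymphoblastoid line, 2500 cells/well. AC50 values derived by standard Hill fitting of qHTS concentration-response data.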

[2] = Cell Viability - LYMP2-006 (AID 978); also: series mostly up to about 92 µM; % is scaled to controls: 0 for no effect and ±100 for the full control effect; nearly all actives have a fitted effect of over 60% in size
Outline: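 Potency values are Hill-fit AC50s for decreases in intracellular ATP (CellTiter-Glo luminescence). LYMP2-006 lymphoblastoid cells, 2500 per well, were exposed to compound in complete culture medium for 24 hr at 37 C.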

[3] = Cell Viability - LYMP2-007 (AID 979);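 also: cells exposed to compound for 24 h before reading; 0% = DMSO only and the negative end = 92 µM tetraoctylammonium bromide; nearly all actives have a fitted effect of over 60% in size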
Outline: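 Human lymphoblastoid LYMP2-007 cells (2500/well) preincubated 5 h at 37 C, then treated 24 h at 37 C in complete medium. Viability by CellTiter-Glo ATP luminescence after 30 min at room temperature; AC50 from Hill fits.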

[4] = Cell Viability - LYMP2-008 (AID 980); also: % is scaled to controls: 0 for no effect and ±100 for the full control effect; nearly all actives have a fitted effect of over 60% in size
Outline: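 LYMP2-008 lymphoblastoid cells (2500/well) plated 5 h, then treated 24 h at 37 C in complete medium. Viability read as intracellular ATP by CellTiter-Glo luminescence after 30 min at room temperature; AC50 from Hill fits.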

[5] = Cell Viability - LYMP2-010 (AID 981); also: % is scaled to controls: 0 for no effect and ±100 for the full control effect; nearly all actives have a fitted effect of over 55% in size
Outline: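 Human lymphoblastoid LYMP2-010 cells (2500/well) treated 24 h at 37 C in complete medium; viability read as intracellular ATP by CellTiter-Glo luminescence. AC50 from Hill fits of concentration-response data; tetraoctylammonium bromide positive control.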

[6] = Cell Viability - LYMP2-012 (AID 982);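 also: cellular ATP by luciferase luminescence where a drop means cytotoxicity; cells exposed to compound for one day before reading; 0% = DMSO only and full loss = 92 µM tetraoctylammonium bromide; nearly all actives have a fitted effect of over 55% in size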
[7] = Cell Viability - LYMP2-014 (AID 983);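 also: series mostly up to about 92 µM; plate controls were DMSO only for no effect and 92 µM tetraoctylammonium bromide for full effect; nearly all actives have a fitted effect of over 50% in size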
Outline: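 LYMP2-014 human lymphoblastoid cells, 2500/well, treated 24 h at 37 C in complete medium; viability by CellTiter-Glo ATP luminescence after 30 min at room temperature. AC50 from Hill fits of qHTS concentration-response; tetraoctylammonium bromide positive control.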

[8] = Cell Viability - LYMP2-016 (AID 984); also: % is scaled to controls: 0 for no effect and ±100 for the full control effect; nearly all actives have a fitted effect of over 55% in size
Outline: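 Cytotoxicity was scored by luminescent ATP content (CellTiter-Glo) after 24 h compound exposure at 37 C of a human lymphoblastoid line at 2500 cells/well. Concentration-response data were fitted to the Hill equation for AC50.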

[9] = Cell Viability - LYMP2-020 (AID 986);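 also: series mostly up to about 92 µM; plate controls were DMSO only for no effect and tetraoctylammonium bromide at 92 µM for full effect; nearly all actives have a fitted effect of over 55% in size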
Outline: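 Human lymphoblastoid LYMP2-020 cells (2500/well) preincubated 5 h at 37 C, then treated 24 h at 37 C. Viability measured as intracellular ATP by CellTiter-Glo luminescence after 30 min at room temperature; AC50 from Hill fits.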

[10] = Cell Viability - LYMP2-022 (AID 987)
Outline: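 LYMP2-022 lymphoblastoid cells (2500/well, complete medium) were treated with compounds for 24 hours at 37 C; intracellular ATP was then read by CellTiter-Glo luminescence after 30 min at room temperature. AC50 values were derived from Hill-equation fits.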

[11] = Cell Viability - LYMP2-024 (AID 988);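 also: plate controls were DMSO only for no effect and 92 µM tetraoctylammonium bromide for full effect; nearly all actives have a fitted effect of over 60% in size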
Outline: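 Human lymphoblastoid LYMP2-024 cells (2500/well) rested 5 hr, then treated with compound for 24 hr at 37 C in complete medium. Viability was measured as intracellular ATP by CellTiter-Glo luminescence. AC50 values came from Hill-equation fits.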

[12] = Cell Viability - LYMP2-026 (AID 989); also: % is scaled to controls: 0 for no effect and ±100 for the full control effect; nearly all actives have a fitted effect of over 50% in size
Outline: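 Human lymphoblastoid LYMP2-026 cells, 2500/well, exposed to compound 24 h at 37 C in complete medium. Viability as intracellular ATP by CellTiter-Glo luminescence; AC50 from Hill fits of qHTS concentration-response.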

[13] = Cell Viability - LYMP1-002 - Assay at 40 hr (AID 994)
Outline: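 LYMP1-002 human lymphoblastoid cells (2500/well, complete medium) were treated with compounds for 40 hr at 37 C. Intracellular ATP was measured by CellTiter-Glo luminescence, and AC50 values came from Hill-equation fits of concentration-response data; tetraoctylammonium bromide was the positive control.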

[14] = qHTS Assay for Identification of Small Molecule Inducers of Hypoxia Response (AID 2120; active = well fitted curve in the direction sought with a large enough effect in the signal ratio, with a control signal flat, not every such curve was filed as active; the % refers to the signal ratio; also: 0% is about no effect)
Outline: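 HRE-bla ME-180 cells in Opti-MEM with 0.5% dialyzed FBS, pre-plated 4-5 h, then compound titration for 17 h at 37 degrees Celsius. CCF4 loaded 2.5 h at room temperature; 460/530 nm ratio gave %Activity and AC50 for induction.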

[15] = target: Estrogen receptor (Homo sapiens) (UniProt P03372); test: qHTS assay for small molecule antagonists of estrogen receptor alpha signaling (AID 588513; active = well fitted curve in the direction sought with a large enough effect in the signal ratio, with a control signal flat, not every such curve was filed as active; the % refers to the signal ratio; also: % is scaled to controls: 0 for no effect and ±100 for the full control effect)
Outline: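 Antagonist mode: inhibition of 0.5 nM 17-beta-estradiol-driven beta-lactamase reporter in HEK 293 ER-alpha-UAS-bla cells, 18 h at 37C, CCF4 readout after 2 h at RT. Normalised to estradiol and DMSO; titration fitted to Hill.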

[16] = target: Estrogen receptor (Homo sapiens) (UniProt P03372); test: qHTS assay for small molecule agonists of estrogen receptor alpha signaling (AID 588514; calls by dose curve;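 also: 0% = vehicle only and 100% = reference agonist; nearly all actives have a fitted effect of over 70% in size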)
Outline: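 ER-alpha-UAS-bla GripTite HEK293 cells, 5000/well in 2% charcoal/dextran-stripped FBS medium, treated with compound titrations 18 h at 37 C. CCF4 beta-lactamase read by fluorescence after 2 h RT; normalised to 20 nM 17-beta-estradiol (100%) and DMSO (0%), Hill fit for EC50 and efficacy.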

[17] = target: Androgen receptor (Homo sapiens) (UniProt P10275); test: qHTS assay for small molecule agonists of androgen receptor signaling (AID 588515; active = well fitted curve in the direction sought with a large enough effect in the signal ratio, with a control signal flat; the % refers to the signal ratio; also: % is scaled to controls: 0 for no effect and ±100 for the full control effect); settings: AR-UAS-bla HEK293, beta-lactamase ratio, agonist 16 h; stronger effect = higher value
Outline: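 EC50 and efficacy came from Hill fits of titrations (up to 92 uM) normalized to 30 nM R1881 as 100% and DMSO as 0%. Compound exposure was 16 h at 37 C on AR-UAS-bla HEK293 cells, with a 405/460/530 nm CCF4 fluorescence read.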

[18] = target: Androgen receptor (Homo sapiens) (UniProt P10275); test: qHTS assay for small molecule antagonists of androgen receptor signaling (AID 588516; active = well fitted curve in the direction sought with a large enough effect in the signal ratio, with a control signal flat, not every such curve was filed as active; the % refers to the signal ratio; also: % is scaled to controls: 0 for no effect and ±100 for the full control effect)
Outline: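 Antagonist mode: inhibition of R1881-stimulated (10 nM final) bla reporter in GeneBLAzer AR HEK 293 cells, 16 h at 37C, compounds titrated. IC50 and efficacy from Hill-equation fits of 405/460–530 nm FRET ratios.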

[19] = Cell Viability - LYMP2-018 (AID 985);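 also: compound exposure lasted 24 hr at 37 °C; plate controls were DMSO only for no effect and tetraoctylammonium bromide at 92 µM for full effect; nearly all actives have a fitted effect of over 50% in size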
Outline: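 Human lymphoblastoid LYMP2-018 cells, 2500/well, settled 5 hr at 37 C then exposed to compound 24 hr at 37 C; intracellular ATP measured by CellTiter-Glo luminescence. AC50 from Hill-equation concentration-response fits.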

[20] = Cell Viability - LYMP1-002 - Assay at 24 hr (AID 993); also: % is scaled to controls: 0 for no effect and ±100 for the full control effect
Outline: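 Human lymphoblastoid LYMP1-002 cells (2500/well) treated 24 h at 37 °C; viability as intracellular ATP by CellTiter-Glo luminescence. Tetraoctylammonium bromide as positive control; AC50 from Hill-equation fits of qHTS concentration-response.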

Chain of Estrogen receptor (Homo sapiens) (P03372 whole entry, looked up): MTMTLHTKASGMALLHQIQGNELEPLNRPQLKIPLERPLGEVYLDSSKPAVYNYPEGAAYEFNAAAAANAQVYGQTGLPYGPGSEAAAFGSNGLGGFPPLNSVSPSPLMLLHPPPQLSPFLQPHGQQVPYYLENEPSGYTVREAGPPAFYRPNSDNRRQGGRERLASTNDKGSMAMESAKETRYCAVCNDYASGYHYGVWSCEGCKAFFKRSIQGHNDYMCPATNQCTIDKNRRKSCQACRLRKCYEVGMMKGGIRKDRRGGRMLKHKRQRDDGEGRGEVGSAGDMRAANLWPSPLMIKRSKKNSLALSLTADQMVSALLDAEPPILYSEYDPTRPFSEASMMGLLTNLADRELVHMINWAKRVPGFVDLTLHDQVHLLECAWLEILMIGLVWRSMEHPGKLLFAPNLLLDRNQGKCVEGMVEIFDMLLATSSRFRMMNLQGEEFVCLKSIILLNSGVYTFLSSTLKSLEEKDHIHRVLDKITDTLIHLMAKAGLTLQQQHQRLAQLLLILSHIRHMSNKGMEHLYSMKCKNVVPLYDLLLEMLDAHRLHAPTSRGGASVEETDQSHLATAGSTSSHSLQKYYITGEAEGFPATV
Chain of Androgen receptor (Homo sapiens) (P10275 whole entry, looked up): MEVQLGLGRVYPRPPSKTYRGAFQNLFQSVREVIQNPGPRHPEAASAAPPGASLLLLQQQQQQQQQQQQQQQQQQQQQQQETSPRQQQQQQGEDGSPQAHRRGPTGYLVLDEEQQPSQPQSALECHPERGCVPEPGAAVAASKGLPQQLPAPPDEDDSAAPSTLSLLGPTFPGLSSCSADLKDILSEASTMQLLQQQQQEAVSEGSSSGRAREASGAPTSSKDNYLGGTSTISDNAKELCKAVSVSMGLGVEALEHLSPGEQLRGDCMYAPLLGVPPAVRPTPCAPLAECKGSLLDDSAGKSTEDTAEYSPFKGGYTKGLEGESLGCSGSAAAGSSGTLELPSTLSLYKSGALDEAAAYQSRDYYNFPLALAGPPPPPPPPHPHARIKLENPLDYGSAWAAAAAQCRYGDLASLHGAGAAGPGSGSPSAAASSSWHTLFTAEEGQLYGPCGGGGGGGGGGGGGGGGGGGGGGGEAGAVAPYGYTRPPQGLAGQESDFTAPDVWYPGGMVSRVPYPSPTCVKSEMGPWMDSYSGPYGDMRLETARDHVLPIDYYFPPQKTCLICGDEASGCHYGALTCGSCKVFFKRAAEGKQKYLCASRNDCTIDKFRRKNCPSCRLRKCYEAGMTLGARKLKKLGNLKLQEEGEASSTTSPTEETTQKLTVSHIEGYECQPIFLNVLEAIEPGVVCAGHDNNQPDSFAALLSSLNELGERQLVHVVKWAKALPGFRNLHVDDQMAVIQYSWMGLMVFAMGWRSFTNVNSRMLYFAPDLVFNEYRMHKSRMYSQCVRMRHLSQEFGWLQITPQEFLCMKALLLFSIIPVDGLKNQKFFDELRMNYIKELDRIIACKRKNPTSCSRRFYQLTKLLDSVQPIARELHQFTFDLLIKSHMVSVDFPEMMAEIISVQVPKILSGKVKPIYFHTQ

CCOc1cc(OCC)c(C(C)=O)cc1OCC
inactive: Potency [1] | Potency [2] | Potency [3] | Potency [4] | Potency [5] | Potency [6] | Potency [7] | Potency [8] | Potency [9] | Potency [10] | Potency [11] | outcome [12] | Potency [13] | outcome [14] | outcome [15] | Potency [16] | activation [17] -14.7% | outcome [18]

COc1ccc(N=[N+]([O-])c2ccc(OC)cc2)cc1
inactive: Potency [1] | Potency [2] | Potency [3] | Potency [4] | Potency [5] | Potency [6] | Potency [7] | Potency [8] | Potency [19] | Potency [9] | Potency [10] | Potency [11] | outcome [12] | Potency [20] | Potency [13] | outcome [14] | outcome [15] | Potency [16]

Nc1ccc(Cl)cc1[N+](=O)[O-]
inactive: Potency [1] | Potency [2] | Potency [3] | Potency [4] | Potency [5] | Potency [6] | Potency [7] | Potency [8] | Potency [19] | Potency [9] | Potency [10] | Potency [11] | outcome [12] | Potency [20] | Potency [13] | outcome [14] | outcome [15] | Potency [16] | outcome [18]

CCCCCCO
inactive: Potency [1] | Potency [2] | Potency [3] | Potency [4] | Potency [5] | Potency [6] | Potency [7] | Potency [8] | Potency [19] | Potency [9] | Potency [10] | Potency [11] | outcome [12] | Potency [20] | outcome [14] | outcome [15] | Potency [16]

c1ccsc1
inactive: Potency [1] | Potency [2] | Potency [3] | Potency [4] | Potency [5] | Potency [6] | Potency [7] | Potency [8] | Potency [19] | Potency [9] | Potency [10] | Potency [11] | outcome [12] | outcome [14] | outcome [15] | Potency [16] | outcome [18]

CCC(O)C(C)(C)C (stereo not drawn)
inactive: Potency [1] | Potency [2] | Potency [3] | Potency [4] | Potency [5] | Potency [6] | Potency [7] | Potency [8] | Potency [19] | Potency [9] | Potency [10] | Potency [11] | outcome [12] | Potency [20] | outcome [14] | outcome [15] | Potency [16]

O=P(O)(OCc1ccccc1)OCc1ccccc1
inactive: Potency [1] | Potency [2] | Potency [3] | Potency [4] | Potency [5] | Potency [6] | Potency [7] | Potency [8] | Potency [19] | Potency [9] | Potency [10] | Potency [11] | outcome [12] | Potency [20] | outcome [14] | outcome [15] | Potency [16]

Cc1cc([N+](=O)[O-])ccc1N
inactive: Potency [1] | Potency [2] | Potency [3] | Potency [4] | Potency [5] | Potency [6] | Potency [7] | Potency [8] | Potency [19] | Potency [9] | Potency [10] | Potency [11] | outcome [12] | Potency [20] | Potency [13] | outcome [14] | outcome [15] | Potency [16]

C/C(C=O)=C/c1ccccc1
inactive: Potency [1] | Potency [2] | Potency [3] | Potency [4] | Potency [5] | Potency [6] | Potency [7] | Potency [8] | Potency [19] | Potency [9] | Potency [10] | Potency [11] | outcome [12] | Potency [20] | Potency [13] | outcome [14] | outcome [15] | Potency [16]

CCOc1ccc(NC(C)=O)cc1N
inactive: Potency [2] | Potency [3] | Potency [4] | Potency [6] | Potency [7] | Potency [9] | Potency [10] | Potency [11] | outcome [12] | Potency [20] | outcome [14] | outcome [15] | Potency [16] | outcome [18]

FC(F)(F)c1ccccc1Cl
inactive: Potency [1] | Potency [2] | Potency [3] | Potency [4] | Potency [5] | Potency [6] | Potency [7] | Potency [8] | Potency [19] | Potency [9] | Potency [10] | Potency [11] | outcome [12] | Potency [20] | Potency [13] | outcome [14] | outcome [15] | Potency [16]

COc1cccc2sc(N)nc12
inactive: Potency [1] | Potency [2] | Potency [4] | Potency [5] | Potency [6] | Potency [7] | Potency [8] | Potency [9] | Potency [10] | Potency [11] | outcome [12] | Potency [13] | outcome [14] | outcome [15] | Potency [16] | outcome [18]

COc1ccc(OC)cc1
inactive: Potency [1] | Potency [2] | Potency [3] | Potency [4] | Potency [5] | Potency [6] | Potency [7] | Potency [8] | Potency [19] | Potency [9] | Potency [10] | Potency [11] | outcome [12] | Potency [20] | outcome [14] | outcome [15] | Potency [16]

FC(F)(F)c1cccc(Cl)c1
inactive: Potency [1] | Potency [2] | Potency [3] | Potency [4] | Potency [5] | Potency [6] | Potency [7] | Potency [8] | Potency [19] | Potency [9] | Potency [10] | Potency [11] | outcome [12] | Potency [20] | Potency [13] | outcome [14] | outcome [15] | Potency [16] | outcome [18]

Cc1ccc(CO)cc1
inactive: Potency [1] | Potency [2] | Potency [3] | Potency [4] | Potency [5] | Potency [6] | Potency [7] | Potency [8] | Potency [19] | Potency [9] | Potency [10] | Potency [11] | outcome [12] | Potency [20] | Potency [13] | outcome [14] | outcome [15] | Potency [16]

Cc1ccc(C)cc1
inactive: Potency [1] | Potency [2] | Potency [3] | Potency [4] | Potency [5] | Potency [6] | Potency [7] | Potency [8] | Potency [19] | Potency [9] | Potency [10] | Potency [11] | outcome [12] | Potency [20] | outcome [14] | outcome [15] | Potency [16] | activation [17] 10.6% | outcome [18]

C=C(C)C(=O)OCC(C)C
inactive: Potency [1] | Potency [2] | Potency [3] | Potency [4] | Potency [5] | Potency [6] | Potency [7] | Potency [8] | Potency [19] | Potency [9] | Potency [10] | Potency [11] | outcome [12] | Potency [20] | Potency [13] | outcome [14] | outcome [15] | Potency [16]

Reference: PubChem BioAssay (NCATS)
